Test results reported in ChEMBL document CHEMBL1157539, “Thousands of chemical starting points for antimalarial lead identification” (Nature, 2010).

Tests used:
Type in all cases: functional
Plasmodium falciparum [1] = test: GSK_TCMDC: Inhibition of Plasmodium falciparum 3D7 in whole red blood cells, using parasite LDH activity as an index of growth. Test compounds present at 2uM
Plasmodium falciparum [2] = test: GSK_TCMDC: Inhibition of Plasmodium falciparum Dd2 in whole red blood cells, using parasite LDH activity as an index of growth. Test compounds present at 2uM
HepG2 = test: GSK_TCMDC: Percent inhibition of human HepG2 cell line. Test compounds present at 10uM.

Row | Compound | Inhibition (Plasmodium falciparum [1]) [%] | Inhibition (Plasmodium falciparum [2]) [%] | Inhibition (HepG2) [%]
1 | COc1ccc(-c2cccc(NC(=O)c3cccc(F)c3)c2)cc1CN1CCCN(C)CC1.O=C(O)C(F)(F)F | 100 | 78 | 42
2 | Oc1ccc(-c2cc(-c3ccc(O)cc3)nc(-c3ccccc3)n2)cc1 | 96 | 97 | 0
3 | CC(=O)N(Cc1nc(-c2cc(C(F)(F)F)cc(C(F)(F)F)c2)cs1)c1c(C)cccc1C | 100 | 99 | 0
4 | CN(CCCCCN1CCC(NC(=O)Nc2ccc(C(F)(F)F)cc2)C1)C(=O)/C=C/c1ccc(Cl)c(Cl)c1 (centres undefined) | 100 | 11 | 28
5 | COc1cc2nc(N3CCC(CCCC4CCNCC4)CC3)nc(NCc3ccccn3)c2cc1OC.O=C(O)C(F)(F)F | 100 | 6 | 2
6 | COc1ccccc1C1CCN(CCN2CCC(NC(=O)c3ccc(-c4ccc(C#N)cc4)cc3)CC2)CC1 | 99 | 42 | 31
7 | C=C(C)Cn1cc(C2CCN(CCN3CCC(CNC(=O)c4ccc(-c5ccc(C#N)cc5)cc4)CC3)CC2)c2ccccc21 | 99 | 94 | 64
8 | OC1(c2ccc(Br)cc2)CCN(C2CCN(Cc3ccccc3)CC2)CC1 | 100 | 18 | 8
9 | O=C(Nc1cccc(N2CCC(NCc3cnn(-c4cccc(F)c4)c3)CC2)c1)c1ccncc1 | 84 | 40 | 50
10 | CCN1CCN(CC(O)CNC(=O)Nc2ccc(Cl)cc2)CC1.O=C(O)C(F)(F)F (centres undefined) | 100 | 99 | 29
11 | COc1ccc2nccc([C@@H](O)CN3CCC(NC(=O)/C=C/c4ccc5ccccc5n4)CC3)c2c1 | 91 | 9 | 12
12 | COc1cc(CNC[C@@H](O)[C@H](Cc2ccccc2)NC(=O)c2cc(C3CCCC3)cc(N3CCCS3(=O)=O)c2)cc(OC)c1.Cl | 95 | 94 | 31
13 | CC(=O)Nc1ccc2[nH]cc(C3CCN(CC4CCC(NC(=O)/C=C/c5ccc(Cl)c(Cl)c5)CC4)CC3)c2n1 (centres undefined) | 100 | 79 | 17
14 | CC(Nc1nncc(-c2cccc(F)c2)n1)c1ccc(F)cc1 (centres undefined) | 95 | 89 | 4
15 | O=C(NCCCN1CCC(NC(=O)c2ccc(-c3cccnc3)cc2)CC1)c1ccc(Cl)c(Cl)c1.O=C(O)C(F)(F)F | 94 | 23 | 17
16 | COc1ccc2c(c1)CCN(CCN1CCC(CNC(=O)c3ccc(-c4ccc(C#N)cc4)cc3)CC1)C2 | 100 | 51 | 40
17 | CN(C)c1cc2c(Nc3ccc4nc(Cc5ccccc5)[nH]c4c3)ncnc2cn1 [GW301888X] | 85 | 29 | 11
18 | CCCC(C)NC[C@@H](O)[C@H](Cc1ccccc1)NC(=O)c1cc(C2CCCC2)cc(N2CCCCS2(=O)=O)c1.Cl (some centres undefined) | 98 | 99 | 8
19 | CCC(C)NC(=O)Cn1c2ncccc2c(=O)n1-c1ccc(C)cc1 (centres undefined) | 95 | 63 | 4
20 | CCCN(CC)CCOC(=O)c1ccccc1 | 99 | 1 | 2
21 | CCCNCc1ccc(-c2ccc(CN(CCOC)C(=O)[C@H]3CCCO3)cc2)nc1.O=C(O)C(F)(F)F | 98 | 6 | 1
22 | Cc1cc(-c2ccc(NC(=O)Nc3ccc4nccc(N5CCN(C)CC5)c4c3)cc2C)cc(C)n1.Cl | 100 | 76 | 0
23 | Cc1ccc(O)cc1Nc1ccnc2ccc(-c3cccc(CN(C)C)c3)cc12 | 100 | 99 | 0
24 | Cc1ccc(NC(C)C(=O)Nc2ccccc2)cc1S(=O)(=O)N1CCCCCC1 (centres undefined) | 99 | 97 | 12
25 | CC1CCN(c2nc(C(=O)NCCc3ccc(Cl)c(Cl)c3)c(C(C)C)s2)CC1.O=C(O)C(F)(F)F | 88 | 38 | 0
26 | CCn1ccc2c(N3CCCC3=O)cc(C(=O)N[C@@H](Cc3ccccc3)[C@H](O)CNC(C)(C)CCCC(C)C)cc21 | 96 | 98 | 11
27 | C=CCN1C(=O)C(=Cc2cc(Br)ccc2O)SC1=Nc1ccccc1 | 96 | 55 | 0
28 | CC(C)CNCc1cccc(-c2ccc(CNc3ccc(C(=O)c4ccccc4)cc3)cc2)c1.O=C(O)C(F)(F)F | 97 | 0 | 10
